Giardia kill = Small Molecules that selectively kill Giardia lamblia: qHTS; Giardia lamblia trophozoite viability; 340,000 compounds, 0.15% hits; AID 540267, 2011; activity change, % at 7.66 µM, hits read low; in the data active means activity change below about -80%; inconclusive means between about -30% and that limit;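 further: parasites exposed to compound for two days anaerobically before the ATP read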
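Viability, read as ATP luminescence: trophozoites at 100 cells/well, compound added, 48 hrs anaerobic at 37 deg C, then 15-30 min room-temperature development before reading.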
Gal4-VP16 FLuc = VP16 counterscreen qHTS for inhibitors of ROR gamma transcriptional activity | Drosophila S2 Gal4-VP16 UAS-luciferase, luminescence, 20 h | Potency, µM (series often up to 53.6 µM), most hits filed as inhibitors | 310,000 compounds, 3.5% hits;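 further: Gal4-VP16 expression switched on by copper sulfate through the metallothionein promoter; nearly all actives have a fitted effect of over 50% in size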
p53 reactivation = qHTS assay for re-activators of p53 using a Luc reporter; Potency, µM (highest dose often 92.2 µM), actives largely listed as activators; H1299 p53-A138V BP100-luciferase reporter, luminescence, 24 h; AID 504706, 2011; 320,000 compounds, 0.063% hits; further: nearly all actives have a fitted effect of over 45% in size
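p53-null H1299 cells stably carrying temperature-sensitive p53-A138V and a BP100-luciferase reporter were pinned with compounds (4-point, 1:5 series) and held 24 hrs at 37 deg C. Luminescence was read 10 min after detection reagent.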
BRCA1 expr up = qHTS Assay to Identify Small Molecule Activators of BRCA1 Expression. MCF7-BRCA1-FFLuc reporter, luminescence, 48 h; response scale: scaled: vehicle 0%, 10 µM genistein 100%. Potency, µM (titrated, usually from 46.1 µM), actives largely listed as activators. 380,000 compounds, 1.1% hits. AID 624202, 2012; further: nearly all actives have a fitted effect of over 80% in size
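First, MCF7-BRCA1-FFLuc cells (2000/well) attach for 2 h; next, compounds are pin-added and incubated 48 h at 37 °C; finally, luciferase reagent is added and luminescence read after 15 min.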
RORg inh = qHTS for inhibitors of ROR gamma transcriptional activity | Nuclear receptor ROR-gamma (Mus musculus), P51450 | Drosophila S2 Gal4-RORgamma UAS-luciferase reporter, 20 h | Potency, µM (series often up to 53.6 µM), actives largely listed as inhibitors | 310,000 compounds, 5.4% hits | AID 2551, 2010; further: nearly all actives have a fitted effect of over 60% in size
Target sequence (P51450 whole entry, looked up, the tested form may be a part): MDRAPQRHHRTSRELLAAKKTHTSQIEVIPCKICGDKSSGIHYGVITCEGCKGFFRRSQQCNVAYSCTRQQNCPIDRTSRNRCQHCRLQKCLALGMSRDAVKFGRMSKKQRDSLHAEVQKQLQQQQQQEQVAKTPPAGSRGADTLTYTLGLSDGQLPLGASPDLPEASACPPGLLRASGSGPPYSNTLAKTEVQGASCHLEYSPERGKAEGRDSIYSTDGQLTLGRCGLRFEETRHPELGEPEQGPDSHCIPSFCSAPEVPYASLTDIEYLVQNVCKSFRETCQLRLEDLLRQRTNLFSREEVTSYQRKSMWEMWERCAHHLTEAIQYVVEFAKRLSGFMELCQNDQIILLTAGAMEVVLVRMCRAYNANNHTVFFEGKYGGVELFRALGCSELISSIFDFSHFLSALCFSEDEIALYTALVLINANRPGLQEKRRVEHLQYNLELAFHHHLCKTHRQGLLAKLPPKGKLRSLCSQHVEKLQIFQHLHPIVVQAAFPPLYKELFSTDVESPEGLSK
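Compounds are pin-transferred onto Drosophila Schneider cells expressing a copper-inducible Gal4–ROR gamma transactivation domain fusion. After 1 hr, copper sulfate is added to 700 uM final; luciferase is read 20 hr later.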
ELG1 DNA repair = qHTS screen for small molecules that inhibit ELG1-dependent DNA repair in human embryonic kidney (HEK293T) cells expressing luciferase-tagged ELG1; Potency, µM (doses to about 46.1 µM), usual class: inhibitors; AID 504467, 2011; HEK293T ELG1-luciferase reporter, luminescence, 16 h; DNA damage induced by 5-fluorouridine; 330,000 compounds, 2.3% hits; further: nearly all actives have a fitted effect of over 55% in size
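5-Fluorouridine DNA damage + compound/DMSO, 2,000 cells/well, 16 h, 37 °C/5% CO2. ONE-Glo, 30 min RT, luminescence. Readout = decrease in reporter signal.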
Large screens that a line does not name were inactive. The list is not random: actives were taken first. Their share in the collection is about 7.6%. Unless noted, the call rests on the fitted dose curve; in most records, active means well fitted curve in the direction sought with a large enough effect; inconclusive means small, poorly fitted or top-dose-only effect, or another doubt; inactive means no such curve, though single readings can be large; an effect the other way counts as inactive or inconclusive.

COc1ccc(NC(=O)Nc2cccc3c2O[C@H](CN(C)S(=O)(=O)c2ccc(OC)cc2)[C@@H](C)CN([C@H](C)CO)C3=O)cc1	ELG1 DNA repair 21µM (no result: Gal4-VP16 FLuc, RORg inh)
COc1ccc(-c2ccc(S(=O)(=O)n3nc(OC(=O)c4cccs4)cc3N)cc2)cc1	none
S=c1[nH]nc(COc2ccccc2)n1/N=C/c1ccc(Br)s1	Gal4-VP16 FLuc inconclusive, RORg inh 2.5µM
CCN(CC)c1ccc(NC(=S)Nc2ccc(F)cc2)cc1	Gal4-VP16 FLuc inconclusive, p53 reactivation inconclusive, RORg inh 8.9µM
CCNC(=S)NN=C1CCC(C(C)(C)C)CC1 (configuration not stated)	RORg inh 8.9µM
COc1ccc(C(=O)COC(=O)c2ccc3c(c2)NC(=O)CS3)c(OC)c1	ELG1 DNA repair inconclusive (no result: Gal4-VP16 FLuc, RORg inh)
CC(C)(C)C(=O)NC(=S)Nc1ccccc1N1CCCC1	Gal4-VP16 FLuc inconclusive
Cc1ccc(NC(=O)CC2S/C(=N/N=C3/NC(=O)CS3)NC2=O)cc1 (configuration not stated)	RORg inh inconclusive
COc1ccc(-n2c(COc3cccc4ccccc34)nnc2SCC#N)cc1	ELG1 DNA repair inconclusive
Cc1cccc(NC(=O)c2nc[nH]c2C(=O)NCCCNC(=O)c2[nH]cnc2C(=O)Nc2cccc(C)c2)c1	ELG1 DNA repair 9.2µM (no result: Gal4-VP16 FLuc, RORg inh)
COc1ccc2nc(NC(=O)Nc3cccc4ccccc34)sc2c1	ELG1 DNA repair inconclusive
Cc1cc(C)c2nc(NNC(=O)c3ccc(S(=O)(=O)N4CC(C)CC(C)C4)cc3)sc2c1 (configuration not stated)	Gal4-VP16 FLuc 7.94µM, p53 reactivation inconclusive, RORg inh 2µM
CCCCCCN1C[C@@H](O)[C@H](n2cc(C3CC3)nn2)C[C@@H]1c1ccc(OC)cc1	none (no result: Giardia kill, Gal4-VP16 FLuc, p53 reactivation, RORg inh, ELG1 DNA repair)
Oc1c(C(c2ccccn2)N2CCCCC2)cc(Cl)c2cccnc12 (configuration not stated)	Gal4-VP16 FLuc inconclusive, RORg inh 2.8µM, ELG1 DNA repair inconclusive
O=C(N/N=C/c1ccccc1O)c1cccc2ccccc12	Gal4-VP16 FLuc 0.891µM, p53 reactivation inconclusive, RORg inh 1µM
CCCc1c(C(=O)Nc2ccc(C(F)(F)F)cc2)cnn1-c1ccccc1	ELG1 DNA repair inconclusive
Cc1ccc(N(CC(=O)NC2CCCCC2)S(=O)(=O)c2c(C)nn(C)c2C)cc1	none
CC(=O)NC(=S)Nc1ccc(S(=O)(=O)N2CCOCC2)cc1	none
COc1cc(C(C[N+](=O)[O-])c2c(-c3ccccc3)cc3ccccn23)cc(OC)c1OC (configuration not stated)	Gal4-VP16 FLuc inconclusive, RORg inh inconclusive, ELG1 DNA repair inconclusive
Cc1nc2ccccc2c2oc(C(=O)N3CCN(C4CCCCC4)CC3)cc12	ELG1 DNA repair 7.3µM
S=C(NCc1ccc(Cl)cc1Cl)Nc1ccccc1	Gal4-VP16 FLuc 6.3µM, RORg inh 7.1µM
O=C(N/N=C/c1cn(-c2ccccc2)nc1-c1cc2ccccc2o1)c1ccccc1Br	Gal4-VP16 FLuc 5.01µM, BRCA1 expr up inconclusive, RORg inh inconclusive, ELG1 DNA repair inconclusive (no result: p53 reactivation)
C=CCN(c1ccccc1)S(=O)(=O)c1c(C)[nH]c(=O)[nH]c1=O	none
Cc1cc(SCc2ccccc2F)nc(=O)[nH]1	ELG1 DNA repair inconclusive
c1ccc(-c2noc(C34CC5CC(CC(C5)C3)C4)n2)cc1	RORg inh inconclusive, ELG1 DNA repair inconclusive
CC(=O)C1C(=O)C=C(c2ccco2)CC1c1ccccc1 (configuration not stated)	none
CCS(=O)(=O)N1Cc2ccccc2CC1C(=O)Nc1nc2ccc(C)cc2s1 (configuration not stated)	Gal4-VP16 FLuc inconclusive, p53 reactivation inconclusive, RORg inh 1.26µM
CN(CC1CCCO1)S(=O)(=O)c1ccc(C(=O)Nc2ccc3c(c2)OCO3)cc1 (configuration not stated)	ELG1 DNA repair 11.6µM
CCC1CCCCN1CC(O)Cn1c2ccccc2n2c(=O)cc(C)c(C#N)c12 (configuration not stated)	none
CC(=O)Nc1cccc(C(=O)OC2CCOC2=O)c1 (configuration not stated)	none
CN1CCN(C2=Cc3ccccc3Sc3cc(F)c(Cl)cc32)CC1	Gal4-VP16 FLuc inconclusive, RORg inh inconclusive
CC(=O)c1c(-c2ccccc2)[nH]c2ccccc12	RORg inh inconclusive
CCC(=O)NCCc1nc2cc(NC(=O)c3cccc([N+](=O)[O-])c3)ccc2n1C	BRCA1 expr up 3.2µM, ELG1 DNA repair inconclusive
O=C(CCNc1ccc(F)cc1)c1ccco1	Gal4-VP16 FLuc inconclusive, p53 reactivation inconclusive, RORg inh 11µM, ELG1 DNA repair inconclusive
CC(CN1CCN(C)CC1)OC(=O)c1ccc(F)cc1 (configuration not stated)	none
N/C(=N\OC(=O)/C=C/c1ccccc1)c1ccccc1	p53 reactivation inconclusive, BRCA1 expr up 7.1µM, ELG1 DNA repair inconclusive
Cc1ccc(S(=O)(=O)N(C)CC(=O)N2CCN(c3ccccn3)CC2)cc1	none
CCCN1Cc2cccc(C(=O)NCCCOC(C)C)c2C1=O	none
Cc1cc(Cl)ccc1NC(=S)NC(C)(C)C	Gal4-VP16 FLuc 15.8µM, RORg inh 2µM, ELG1 DNA repair inconclusive
CCOc1ccc(N=Nc2c(N)[nH][nH]c2=O)cc1	p53 reactivation inconclusive, BRCA1 expr up 5µM, ELG1 DNA repair inconclusive
c1nc2n(n1)C1=C(CCCC1)C1(CCCCC1)N2	Gal4-VP16 FLuc inconclusive, RORg inh 2.5µM
Cc1cccc(C(=O)NNC(=O)c2c(O)c3ccccc3n(C)c2=O)c1	none
CC1CCC2(CC1)NC(=O)N(CC(=O)Nc1ccccc1-c1ccccc1)C2=O (configuration not stated)	none
CC(=O)Nc1ccc(OCC(O)Cn2c(C(C)C)nc3ccccc32)cc1 (configuration not stated)	none
CCOC(=O)c1ccc(-c2c(C)cc3oc(=O)cc(-c4ccccc4)c3c2C)cc1	none
COc1ccccc1NS(=O)(=O)c1ccc(NC(=O)CCNC(=O)c2ccco2)cc1	none
COc1ccc(CN(CCC#N)C(=S)NC(=O)c2ccccc2)cc1	Gal4-VP16 FLuc 0.56µM, RORg inh 0.32µM
O=C(Nc1ccc([N+](=O)[O-])cn1)c1cc(-c2cccc(Cl)c2)nc2ccccc12	none
CCN(CC)S(=O)(=O)c1cccc(NC(=O)Nc2cccc(C(F)(F)F)c2)c1	ELG1 DNA repair 13µM
CCN1CCN(C(c2ccccc2)c2sc3nc(C)nn3c2O)CC1 (configuration not stated)	none
O=C(Oc1ccccc1)c1ccc(NC(=O)c2ccco2)cc1	Gal4-VP16 FLuc inconclusive, BRCA1 expr up inconclusive, ELG1 DNA repair inconclusive
Clc1ccc(C2C3=C(Nc4ncnn42)c2ccccc2CC3)cc1 (configuration not stated)	Gal4-VP16 FLuc inconclusive, RORg inh 14.1µM (no result: Giardia kill, BRCA1 expr up)

From PubChem BioAssay
